Measured values published in PubChem BioAssay AID1863 (Southern Research Specialized Biocontainment Screening …, 2009).
Several values for one entry are separate records, joined by “and”; a condition that tells them apart may be missing. Identical values can stand only once. About 480 (0.16%) of roughly 300,000 compounds were called active.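 The calls were made as follows: active = inhibition over 29.93%, a cutoff 3 SD above the screen mean, later confirmed by dose response; inconclusive = inhibition over 29.93% but no dose response follow-up; inactive = inhibition at most 29.93% or unconfirmed.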 Not all results are given here. Results with a measured potency or affinity are listed apart.

Assay: PhoP-dependent GFP reporter repression – Salmonella Typhimurium, primary screen (AID 1863);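 also: 0% = low Mg2+ inducing control and 100% = high Mg2+ repressing control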
Settings: S. Typhimurium PhoP-regulated promoter GFP reporter, 4 h; at 50 µM; hits give high values

inhibition, inactive:
NC(=O)c1ccc(NC(=O)COc2coc(CN3CCc4ccccc4C3)cc2=O)cc1 6.56%
COc1cc(C(C[N+](=O)[O-])c2c(N)n(C)c(=O)n(C)c2=O)ccc1O (stereo not given) -4.81%
COc1ccccc1C(C[N+](=O)[O-])c1c(N)n(C)c(=O)n(C)c1=O (stereo not given) 2.03%
CC(C)OC(=O)CSc1nnc(CNc2cccc(Cl)c2)n1C -3.82%
CCSc1ccccc1C(=O)Nc1nc2ccccc2c(=O)[nH]1 2.88%
COc1cc2cccc(OC)c(=O)c2c(O)c1OC -3.95%
COc1cc2cccc(OC)c(=O)c2c(OC)c1OC -4.09%
Cc1ccc(-c2nn(-c3ccccc3)cc2C(=O)NCC(c2cccs2)N2CCOCC2)cc1 (stereo not given) -6.92%
CC(C)CCOP(=O)(c1ccc(N(C)C)cc1)C(O)c1c(Cl)cccc1Cl (stereo not given) -4.25%
COc1ccc([N+](=O)[O-])cc1NC(=O)C(C)OC(=O)C1CC(=O)N(Cc2ccco2)C1 (stereo not given) -5.1%
COC(=O)c1ccc(N2C(=O)CC(N3CCOCC3)C2=O)cc1 (stereo not given) 1.31%
O=C(NN=C1c2ccccc2-c2ccccc21)c1ccccn1 9.9%
COc1ccc2c(c1)C(=NNC(=O)c1ccccn1)c1cc(OC)ccc1-2 -4.06%
Cc1ccccc1CS(=O)(=O)c1ccc(C(=O)N2CCC(C)CC2)cc1[N+](=O)[O-] 1.32%
Cn1c2c(c(=O)n(C)c1=O)C(c1ccc(Br)cc1)Nc1ccccc1O2 (stereo not given) -10.1%
Cc1ccc(C(C[N+](=O)[O-])n2nc(C)cc2C)cc1 (stereo not given) 4.29%
Cc1cc(C)n(C(C[N+](=O)[O-])c2ccc(Cl)cc2)n1 (stereo not given) 16.6%
COc1ccc(-c2cc(C(=O)OCC(=O)NC(C)C)c3ccccc3n2)cc1 6.33%
COCCN(C(=O)COC(=O)c1ccc2c(c1)OCCO2)c1c(N)n(Cc2ccccc2)c(=O)[nH]c1=O 0.22%
CCOC(=O)C1CCCN(C(=O)c2ccc(-c3ccc([N+](=O)[O-])cc3)o2)C1 (stereo not given) 3.02%
CSc1ncccc1C(=O)Nc1nc2ccc(Oc3ccccc3)cc2s1 -15.8%
Cc1ccc2nc(N(CCCN(C)C)C(=O)CCc3ccccc3)sc2c1 -4.17%
CN(C)CCCN(C(=O)CCc1ccccc1)c1nc2ccc(Br)cc2s1 10.9%
C=CCN1CCN(C(=O)c2oc3ccccc3c2C)CC1 -3.66%
Cc1ccc(NC2CCCN(C(=O)c3cn(C)c4ccccc34)C2)cc1C (stereo not given) 0.88%
CC(C)C(=O)NC(c1cccs1)c1cc([N+](=O)[O-])c2cccnc2c1O (stereo not given) 2.63%
CCCC(=O)NC(c1cccs1)c1cc(Cl)c2cccnc2c1O (stereo not given) -5.84%
CC(C)C(=O)NC(c1ccccc1)c1cc([N+](=O)[O-])c2cccnc2c1O (stereo not given) -2.27%
CC(=O)NC(c1ccccc1)c1cc([N+](=O)[O-])c2cccnc2c1O (stereo not given) 4.87%
Cc1ccc(C(NC(=O)C(C)C)c2cc([N+](=O)[O-])c3cccnc3c2O)cc1 (stereo not given) 9.47%
COc1cccc(C(NC(C)=O)c2ccc3cccnc3c2O)c1 (stereo not given) 9.73%
CC(=O)NC(c1ccc2ccccc2c1)c1ccc2cccnc2c1O (stereo not given) 56.5%
CCCCC(=O)NC(c1cccs1)c1cc(Cl)c2cccnc2c1O (stereo not given) -0.21%
COc1cccc2cc(CC(=O)c3cc(C)ccc3C)c(=O)oc12 -3.13%
CCOc1ccc(NC(=O)CN(C)C(=O)c2ccc3nc(CC)c(CC)nc3c2)cc1OCC -9.1%
CC(C)C[C@H](NC(=O)c1nc[nH]c1C(=O)NCCCCCNC(=O)OC(C)(C)C)C(=O)OCc1ccccc1 -4.74%
Cc1ccc(S(=O)(=O)N2CCN(C(=O)CC(C)C)CC2)cc1 3.71%
Cc1ccc(NC(=O)Nc2ccon2)cc1Cl 0.2%
Clc1ccccc1CONc1ncnc2nonc12 -2.15%
CCC(C)(C)NC(=O)Cc1ccc(OC)c(OC)c1 -10.6%
O=Cc1c(F)cccc1N1CCCC1 8.32%
Cc1cccc(NC(=O)CC2(CC(=O)O)CCCC2)c1 -1.98%
Cc1ccc(C2N(c3ccc(Cl)cc3)C(=O)N3CCCN23)cc1 (stereo not given) -0.36%
O=[N+]([O-])c1cc2cccnc2c2ncccc12 -10.2%
CCOC(=O)COc1cc([N+](=O)[O-])cc2cccnc12 1.41%
CN(C)[C@@H]1C(=O)C(C(=O)NCN2CCCC2)=C(O)[C@@]2(O)C(=O)C3=C(O)c4c(O)cccc4[C@@](C)(O)C3CC12 (stereo not given in full) 1.32%
O=C1C(Oc2ccc(Cl)cc2)C(c2ccc3c(c2)OCO3)N1CC1CCCO1 (stereo not given) -1.66%
COc1ccc(-c2cc(C(F)(F)F)n3nc(C(=O)N4CCN5CCCC5C4)cc3n2)cc1OC (stereo not given) 8.34%
CN1C(=O)[C@@H]2[C@H](C1=O)[C@@H]1C(=O)Nc3ccccc3C(=O)N1[C@@H]2c1ccc(F)cc1 6.12%
CC1Cc2ccccc2N1C(=O)CSc1nnnn1-c1ccc2c(c1)OCCO2 (stereo not given) 4.49%
C#CCOCCOCCOCCNc1nc(N2CCN(C(=O)CCCCCCCCCCNC(=O)[C@H](CCCCN)n3cc(C[C@@H](C)CC)nn3)CC2)nc(N2CCN(C(=O)CCCCCCCCCCNC(=O)[C@H](CCCCN)n3cc(C[C@@H](C)CC)nn3)CC2)n1 20.6%
C#CCOCCOCCOCCNc1nc(N2CCN(C(=O)CCCCCCCCCCNC(=O)[C@H](CCCCN)n3cc(C)nn3)CC2)nc(N2CCN(C(=O)CCCCCCCCCCNC(=O)[C@H](CCCN=C(N)N)n3cc(C[C@@H](C)CC)nn3)CC2)n1 23.8%
C#CCOCCOCCOCCNc1nc(N2CCN(C(=O)CCCCCCCCCCNC(=O)[C@H](CCCCN)n3cc(CCCC(=O)O)nn3)CC2)nc(N2CCN(C(=O)CCCCCCCCCCNC(=O)[C@H](CCCN=C(N)N)n3cc(C[C@@H](C)CC)nn3)CC2)n1 -5.84%
C#CCOCCOCCOCCNc1nc(N2CCN(C(=O)CCCCCCCCCCNC(=O)[C@H](CCCCN)n3cc(CCO)nn3)CC2)nc(N2CCN(C(=O)CCCCCCCCCCNC(=O)[C@H](CCCN=C(N)N)n3cc(C[C@@H](C)CC)nn3)CC2)n1 25.8%
Cc1cc(C)cc(NC(=O)CN(C)S(=O)(=O)c2cccc3nsnc23)c1 -9.89%
CC(C)CCNC(=O)NC(=O)COC(=O)CCN=C1NS(=O)(=O)c2ccccc21 -10.2%
COC(=O)CCC(=O)N1CN2CN(C(=O)CCC(=O)OC)CC([N+](=O)[O-])(C2)C1 -5.21%
c1ccc(Nc2nn[nH]n2)cc1 -21.5%
CC[C@H]1OC(=O)[C@H](C)[C@@H](O[C@H]2C[C@@](C)(OC)[C@@H](O)[C@H](C)O2)[C@H](C)[C@@H](O[C@@H]2O[C@H](C)C[C@H](N(C)C)[C@H]2O)[C@](C)(OC)C[C@@H](C)C(=O)[C@H](C)[C@@H](O)[C@]1(C)O -8.63% and -8.23%
CCC(=O)O[C@@H]1CC(=O)O[C@H](C)CC=CC=C[C@@H](O)[C@H](C)C[C@H](CC=O)[C@H](O[C@H]2O[C@H](C)[C@@H](O[C@H]3C[C@@](C)(O)[C@@H](OC(=O)CC)[C@H](C)O3)[C@H](N(C)C)[C@H]2O)[C@H]1OC -22.5%
CC1CCCN(C(=O)c2ccc(S(=O)(=O)Nc3ccccc3Cl)cc2)C1 (stereo not given) 3.82%
Cc1ccc(CN2C(=O)CCC2C(=O)NCCN2CCN(c3cccc(Cl)c3)CC2)cc1 (stereo not given) -4.51%
CCOCCCNC(=O)c1ccc2c(c1)ncn2-c1ccc(C)cc1C -8.15%
COc1cc(/C=N/N=C(N)N)ccc1OCc1ccc(Cl)cc1 2.42%
NC(N)=N/N=C/c1ccc(OCc2ccccc2)cc1 17.1%
NC(N)=N/N=C/c1ccc(OCc2ccccc2)c(OCc2ccccc2)c1 10.4%
NC(N)=N/N=C/c1ccc(OCc2ccc(Cl)cc2Cl)cc1 -0.84%
CCn1ncc(Cl)c1C(=O)NC(=S)Nc1c(C)cc(C)cc1[N+](=O)[O-] 8.05%
CC(=O)c1cccc(NC(=O)CCCNC(=O)c2ccc(Cl)cc2)c1 0.5%
O=C(O)[C@@H]1CSC2c3ccccc3C(=O)N21 (stereo not given in full) -0.36%
CSCC[C@H](NC(=O)Nc1ccc(Oc2ccccc2)cc1)C(=O)O 0.47%
COC(=O)CSc1nc(N)c(C#N)c(CC(C)C)c1C#N -5.81%
Cc1ccc(NS(=O)(=O)c2ccc3c(c2)NC(=O)CCS3)cc1F 4.54%
COc1ccc(NC(=O)C/C(C)=N/NC(=O)c2cccs2)c([N+](=O)[O-])c1 6.98%
Cc1ccc2ccc(C(Nc3ccccn3)c3ccccc3)c(O)c2n1 (stereo not given) 26.2%
Oc1c(C(Nc2cccc(C(F)(F)F)c2)c2cccnc2)ccc2cccnc12 (stereo not given) 69.6%
Oc1ccccc1C(Nc1nccs1)c1ccc2cccnc2c1O (stereo not given) 1.53%
COc1ccccc1NC(c1cccnc1)c1ccc2cccnc2c1O (stereo not given) 24.8%
O=C(Cc1cccs1)NCc1ccncc1 20.6%
CC1(C)CCC/C(=C\c2ccccc2)C1=O -2.34%
